Results published in PubChem BioAssay (EPA / NIEHS).
Calls of active or inactive are those of the source. The calls were made as follows: active = hit-call score of the fitted dose curve at least 0.9, where 1 is the maximum; inactive = score below 0.9.

Experiments:
[1] = read-out: serum amyloid A (SAA), SAA1 (gene 6288); assay: BSK_CASM3C_SAA: BioMAP Diversity Plus: CASM3C Assay for serum amyloid A (SAA) Biomarker Activity (AID 2283049); conditions: primary human coronary artery smooth muscle cells; actives raise or lower the signal;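 also: SAA protein level quantified by ELISA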
[2] = BSK_CASM3C_SRB: Viability Assessment in the BioMAP Diversity Plus: CASM3C Assay (AID 2283050); conditions: primary human coronary artery smooth muscle cells;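 also: total protein by SRB staining as cytotoxicity measure in parallel cultures; cells exposed to compound for 24 h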
[3] = read-out: Thrombomodulin, THBD (gene 7056); assay: BSK_CASM3C_Thrombomodulin: BioMAP Diversity Plus: CASM3C Assay for Thrombomodulin Biomarker Activity (AID 2283051); conditions: primary human coronary artery smooth muscle cells; actives raise or lower the signal;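 also: thrombomodulin protein level measured by ELISA 24 h after dosing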
[4] = read-out: Tissue Factor, F3 (gene 2152); assay: BSK_CASM3C_TissueFactor: BioMAP Diversity Plus: CASM3C Assay for Tissue Factor Biomarker Activity (AID 2283052); conditions: primary human coronary artery smooth muscle cells; actives raise or lower the signal;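 also: cell surface tissue factor protein level read by ELISA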
[5] = read-out: Interferon-gamma inducible Protein 10 (IP10), CXCL10 (gene 3627); assay: BSK_hDFCGF_IP10: BioMAP Diversity Plus: hDFCGF Assay for Interferon-gamma inducible Protein 10 (IP10) Biomarker Activity (AID 2283053); conditions: primary human foreskin fibroblasts; actives raise or lower the signal
Outline: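 ELISA quantification of IP-10 after a 24 h chemical exposure of human dermal foreskin fibroblast primary cultures. Both increases and decreases versus DMSO fitted.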

[6] = read-out: Urokinase-type plasminogen activator receptor (uPAR), PLAUR (gene 5329); assay: BSK_CASM3C_uPAR: BioMAP Diversity Plus: CASM3C Assay for Urokinase-type plasminogen activator receptor (uPAR) Biomarker Activity (AID 2283054); conditions: primary human coronary artery smooth muscle cells; actives raise or lower the signal;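 also: cell-surface uPAR protein level quantified by ELISA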
[7] = read-out: Vascular cell adhesion molecule 1 (VCAM1), VCAM1 (gene 7412); assay: BSK_CASM3C_VCAM1: BioMAP Diversity Plus: CASM3C Assay for Vascular cell adhesion molecule 1 (VCAM1) Biomarker Activity (AID 2283055); conditions: primary human coronary artery smooth muscle cells; actives raise or lower the signal;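 also: VCAM-1 protein level quantified by ELISA on the cells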
[8] = read-out: Collagen III, COL3A1 (gene 1281); assay: BSK_hDFCGF_CollagenIII: BioMAP Diversity Plus: hDFCGF Assay for Collagen III Biomarker Activity (AID 2283056); conditions: primary human foreskin fibroblasts; actives raise or lower the signal
Outline: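 hDFCGF primary human dermal fibroblasts; 24 h chemical exposure; collagen III by ELISA; bidirectional curve fit vs DMSO baseline (gain or loss of signal).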

[9] = read-out: Epidermal growth factor receptor (EGFR), EGFR (gene 1956); assay: BSK_hDFCGF_EGFR: BioMAP Diversity Plus: hDFCGF Assay for Epidermal growth factor receptor (EGFR) Biomarker Activity (AID 2283057); conditions: primary human foreskin fibroblasts; actives raise or lower the signal
Outline: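 EGFR levels by ELISA in human dermal fibroblast cultures, 24 h post-treatment, fitted bidirectionally versus DMSO. Parallel wells stained with sulforhodamine B to detect overt cytotoxicity.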

[10] = read-out: Interleukin-8 (IL8), CXCL8 (gene 3576); assay: BSK_hDFCGF_IL8: BioMAP Diversity Plus: hDFCGF Assay for Interleukin-8 (IL8) Biomarker Activity (AID 2283058); conditions: primary human foreskin fibroblasts; actives raise or lower the signal
Outline: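 ELISA read-out of IL-8 from primary human foreskin fibroblast cultures taken 24 h after dosing; values are bidirectional fits relative to DMSO vehicle.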

Measured: AC50

O=[N+]([O-])c1ccccc1
inactive: [1] | [2] | [3] | [4] | [5] | [6] | [7] | [8] | [9] | [10]

Cc1ccc(N)cc1N
inactive: [1] | [2] | [3] | [4] | [5] | [6] | [7] | [8] | [9] | [10]

Nc1cc2c3c(c1)C(c1ccccc1)=N[C@@H](NC(=O)c1cccnc1)C(=O)N3CC2
inactive: [1] | [2] | [3] | [4] | [5] | [6] | [7] | [8] | [9] | [10]

O=C(O)C(F)(F)OC(F)(F)C(F)(F)OC(F)(F)F
inactive: [1] | [2] | [3] | [4] | [5] | [6] | [7] | [8] | [9] | [10]

c1ccc2c(c1)Nc1ccccc1S2
inactive: [1] | [2] | [4] | [6] | [7] | [8] | [9] | [10]
active: [3] 0.542 µM | [5] 20 µM

COP(=O)(O)OC
inactive: [1] | [2] | [3] | [4] | [5] | [6] | [7] | [8] | [9] | [10]

c1ccc(OP(Oc2ccccc2)Oc2ccccc2)cc1
inactive: [1] | [2] | [3] | [4] | [5] | [6] | [7] | [8] | [9] | [10]

CCC(C)(C)c1ccc(O)cc1
inactive: [1] | [2] | [3] | [4] | [5] | [6] | [7] | [8] | [9] | [10]

O=c1ssc(Cl)c1Cl
inactive: [3]
active: [1] 1.4 µM | [2] 3.99 µM | [4] 6.61 µM | [5] 3.7 µM | [6] 6.83 µM | [7] 4.48 µM | [8] 8.15 µM | [9] 3.16 µM | [10] 13.1 µM

CCCCN(CCCC)N=O
inactive: [1] | [2] | [3] | [4] | [5] | [6] | [7] | [8] | [9] | [10]

CC(Cl)CN(C)C (centres undefined)
inactive: [1] | [2] | [3] | [4] | [5] | [7] | [8] | [9] | [10]
active: [6] 0.177 µM

CC(C)(C)OOC(C)(C)C
inactive: [1] | [2] | [3] | [4] | [5] | [6] | [7] | [8] | [9] | [10]

CCCN(CCC)c1c([N+](=O)[O-])cc(C(C)C)cc1[N+](=O)[O-]
inactive: [1] | [2] | [4] | [6] | [7] | [10]
active: [3] 20 µM | [5] 20 µM | [8] 9.07 µM | [9] 20 µM

COP(N)(=S)OC
inactive: [1] | [2] | [3] | [4] | [5] | [6] | [7] | [8] | [9] | [10]

CCNc1nc(Cl)nc(NC(C)(C)C)n1
inactive: [1] | [2] | [3] | [4] | [5] | [6] | [7] | [8] | [9] | [10]

O=C(O)C(Cl)Cl
inactive: [1] | [2] | [3] | [4] | [5] | [6] | [7] | [8] | [9] | [10]

CCCCC(CC)COP(=O)(Oc1ccccc1)Oc1ccccc1 (centres undefined)
inactive: [1] | [3] | [4] | [6] | [7] | [9]
active: [2] 20 µM | [5] 4.03 µM | [8] 2.39 µM | [10] 11.9 µM

COP(=O)(CCC(=O)NCO)OC
inactive: [1] | [2] | [3] | [4] | [5] | [6] | [7] | [8] | [9] | [10]

OCC(F)(F)OC(F)(F)C(F)(F)OC(F)(F)CO
inactive: [1] | [2] | [3] | [4] | [5] | [6] | [7] | [8] | [9] | [10]

CCOP(=S)(Oc1ccc([N+](=O)[O-])cc1)c1ccccc1 (centres undefined)
inactive: [1] | [4] | [6] | [7] | [9] | [10]
active: [3] 12.9 µM | [5] 20 µM | [8] 8.08 µM

CCN(CC)c1ccccc1
inactive: [1] | [2] | [3] | [4] | [5] | [6] | [7] | [8] | [9] | [10]

CC(Cl)(Cl)C(=O)O
inactive: [1] | [2] | [3] | [4] | [5] | [6] | [7] | [8] | [9] | [10]

O=[N+]([O-])c1ccc(Cl)c(Cl)c1
inactive: [1] | [2] | [3] | [4] | [5] | [6] | [7] | [8] | [9] | [10]

ClC(Cl)=C(c1ccc(Cl)cc1)c1ccccc1Cl
active: [2] 28.2 µM | [4] 24 µM | [5] 3.72 µM | [6] 32.6 µM | [7] 20 µM | [8] 2.45 µM | [9] 4.82 µM | [10] 4.15 µM
inactive: [1] | [3]

COCCOCCO
inactive: [1] | [2] | [3] | [4] | [5] | [6] | [7] | [8] | [9] | [10]

O=C(O)C(F)(F)OC(F)(F)C(F)(F)OC(F)(F)C(=O)O
inactive: [1] | [2] | [3] | [4] | [5] | [6] | [7] | [8] | [9] | [10]

CCOP(=S)(OCC)SCn1nnc2ccccc2c1=O
inactive: [1] | [2] | [3] | [4] | [5] | [6] | [7] | [8] | [9] | [10]

[N-]=[N+]=[N-]
inactive: [1] | [2] | [3] | [4] | [5] | [6] | [7] | [8] | [9] | [10]

CCC1(c2ccccc2)C(=O)N=C(O)NC1=O (centres undefined)
inactive: [1] | [2] | [3] | [4] | [5] | [6] | [7] | [8] | [9] | [10]

Cc1ccc([N+](=O)[O-])cc1C
inactive: [1] | [2] | [3] | [4] | [5] | [6] | [7] | [8] | [9] | [10]

Cc1c([N+](=O)[O-])cc2c(c1[N+](=O)[O-])C(C)(C)CC2(C)C
active: [3] 7.74 µM | [6] 0.384 µM | [8] 3.32 µM
inactive: [1] | [2] | [4] | [5] | [7] | [9] | [10]

O=P(Oc1ccccc1)(Oc1ccccc1)Oc1ccccc1
active: [3] 29.6 µM | [8] 8.45 µM
inactive: [1] | [2] | [4] | [5] | [6] | [7] | [9] | [10]

O=C(O)C1C(C(=O)O)C2(Cl)C(Cl)=C(Cl)C1(Cl)C2(Cl)Cl (centres undefined)
inactive: [1] | [2] | [3] | [4] | [5] | [6] | [7] | [8] | [9] | [10]

CCOC(=O)c1ccccc1C(=O)OCC
inactive: [1] | [2] | [3] | [4] | [5] | [6] | [7] | [8] | [9] | [10]

O=P(OCC(Br)CBr)(OCC(Br)CBr)OCC(Br)CBr (centres undefined)
inactive: [1] | [2] | [3] | [4] | [5] | [6] | [7] | [8] | [9] | [10]

c1nc[nH]n1
inactive: [1] | [2] | [3] | [4] | [5] | [6] | [7] | [8] | [9] | [10]

O=S1(=O)OCC2C(CO1)C1(Cl)C(Cl)=C(Cl)C2(Cl)C1(Cl)Cl (centres undefined)
active: [1] 23.2 µM | [3] 20 µM | [4] 20.9 µM | [6] 30.1 µM
inactive: [2] | [5] | [7] | [8] | [9] | [10]

CC(C)(C)c1ccccc1OP(=O)(Oc1ccccc1)Oc1ccccc1
active: [2] 5.23 µM | [3] 11.7 µM | [5] 20 µM | [7] 18.7 µM | [8] 2.83 µM | [9] 13.5 µM
inactive: [1] | [4] | [6] | [10]

CC(C)Nc1ccc(Nc2ccccc2)cc1
active: [1] 32.8 µM | [2] 26.3 µM | [3] 36.6 µM | [4] 13.4 µM | [5] 5.88 µM | [6] 32.9 µM | [7] 27.5 µM | [8] 8.09 µM | [10] 14 µM
inactive: [9]

NC(=O)C(F)(F)C(F)(F)F
inactive: [1] | [2] | [3] | [4] | [5] | [6] | [7] | [8] | [9] | [10]

Cc1ccc(O)cc1C
inactive: [1] | [2] | [3] | [4] | [5] | [6] | [7] | [8] | [9] | [10]
